Only some compounds are listed: those with a hit (about 8.3% of all), similar ones and a draw of the others.
RORgamma inh: ROR gamma (mouse) transcription inhibition | P51450 | Drosophila S2 Gal4-RORgamma UAS-luciferase reporter, 20 h | Potency, µM (series often up to 53.6 µM), for inactives: at the highest dose activity change, negative = inhibition, actives largely listed as inhibitors | 310,000 compounds, 5.4% hits | AID 2551; also: potency is read from the fitted curve at half-maximal effect; % is scaled to controls: 0 for no effect and ±100 for the full control effect; nearly all actives have a fitted effect of over 60% in size
Target sequence (P51450 whole entry, looked up, the tested form may be a part): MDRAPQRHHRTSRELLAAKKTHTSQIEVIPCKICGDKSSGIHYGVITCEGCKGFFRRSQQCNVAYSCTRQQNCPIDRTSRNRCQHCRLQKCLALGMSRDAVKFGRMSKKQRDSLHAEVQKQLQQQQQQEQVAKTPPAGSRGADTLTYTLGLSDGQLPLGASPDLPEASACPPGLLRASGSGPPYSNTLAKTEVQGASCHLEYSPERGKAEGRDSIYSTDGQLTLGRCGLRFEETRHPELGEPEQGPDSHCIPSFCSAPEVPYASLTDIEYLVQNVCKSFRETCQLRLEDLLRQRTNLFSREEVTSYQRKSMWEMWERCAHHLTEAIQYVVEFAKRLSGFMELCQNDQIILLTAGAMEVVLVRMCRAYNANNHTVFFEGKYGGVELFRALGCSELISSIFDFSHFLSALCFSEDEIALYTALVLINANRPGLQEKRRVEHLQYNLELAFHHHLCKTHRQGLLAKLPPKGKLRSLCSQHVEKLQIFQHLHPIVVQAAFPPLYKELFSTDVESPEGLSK
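Stably transfected Drosophila Schneider cells are the test system, with ROR gamma fused to Gal4 and luciferase under UAS control; luminescence is read after 20 hr of 700 uM copper sulfate induction at ambient temperature.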
SW480 rereplic: DNA re-replication induction in SW480 cells; AID 624297; Potency, µM (top dose mostly 46.1 µM), for the others: top-dose re-replication activation, most hits filed as activators; SW480 DNA re-replication, Hoechst DNA content imaging, 48 h; 340,000 compounds, 1.8% hits; also: potency is read from the fitted curve at half-maximal effect; % of control where 0% means no effect; nearly all actives have a fitted effect of over 55% in size
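Readout is total intensity of Hoechst-stained nuclei, excited at 405 nm and collected at 500-530 nm. Compound treatment lasted 48 hr at 37 C in 5% CO2 before staining.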
Giardia killer: Giardia lamblia killing; AID 540267; activity change, % at 7.66 µM, hits read low; 340,000 compounds, 0.15% hits; Giardia lamblia trophozoite viability; in the data active = activity change below about -80%; inconclusive = between about -30% and that limit;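 also: parasites exposed to compound for two days anaerobically before the ATP read; % is scaled to controls: 0 for no effect and ±100 for the full control effect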
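Each well holds 100 Giardia trophozoites and compound. After two days (48 hrs) at 37 deg C in anaerobic conditions, ATP is quantified by luminescence.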
MCF10A rerep: induces DNA re-replication in MCF 10a normal breast cells. Potency, µM (highest dose often 46.1 µM), for inactives: at the top dose activity, positive = re-replication, actives largely listed as activators. 350,000 compounds, 2.9% hits. MCF 10A DNA re-replication, Hoechst nuclear intensity, 48 h; also: potency is read from the fitted curve at half-maximal effect; % of control where 0% means no effect; nearly all actives have a fitted effect of over 50% in size
VP16 counter: counter-screen for ROR gamma inhibitors: Gal4-VP16 reporter | Drosophila S2 Gal4-VP16 UAS-luciferase, luminescence, 20 h | Potency, µM (titrated, usually from 53.6 µM), for inactives: top-dose activity, negative = inhibition, actives largely listed as inhibitors | 310,000 compounds, 3.5% hits | AID 2546;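 also: Gal4-VP16 expression switched on by copper sulfate through the metallothionein promoter; potency is read from the fitted curve at half-maximal effect; % is scaled to controls: 0 for no effect and ±100 for the full control effect; nearly all actives have a fitted effect of over 50% in size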
BCR signal inh: blocks chronic active B-cell receptor signaling | 340,000 compounds, 0.05% hits | Potency, µM (titrated, usually from 46.1 µM), for the others: top-dose activity change, negative = inhibition, usual class: inhibitors | AID 493014 | ABC-DLBCL IkBa-CBG/CBR reporter, luminescence ratio, 4 h; active = well fitted inhibition curve with a large enough effect in the signal ratio, with a control signal flat, not every such curve was filed as active; inconclusive = small, poorly fitted or top-dose-only effect, or effect the other way, or a change in a side signal; the % refers to the signal ratio;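 also: potency is read from the fitted curve at half-maximal effect; plate controls were basal doxycycline-induced cells for no effect and cells given 10 µM MG132 for full effect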
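Compounds up to 46 uM were incubated four hours with TMD8 cells whose green CBG68 luciferase is fused to IkappaBalpha; red CBR luminescence normalised the signal, and concentration-effect curves were fitted to fusion, red and ratio data.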
* hit, by the source's call; u = inconclusive; x = no result shown; [ ] = remark or other dose. Unless noted, calls follow the shape of the dose curve; as a rule, active = well fitted curve in the direction sought with a large enough effect; inconclusive = small, poorly fitted or top-dose-only effect, or another doubt; inactive = no such curve, though single readings can be large; an effect the other way counts as inactive or inconclusive.

SMILES	RORgamma inh	SW480 rereplic	Giardia killer	MCF10A rerep	VP16 counter	BCR signal inh
COc1ccc2nc(-c3ccc(N)cc3)[nH]c2c1	7.9µM*	-5%[9.22 µM]	-10	-8%	10µM*	u
CC1=CC2=NC(=O)/C(=C\c3cccn3CCOc3cccc(C)c3)C(=N)N2O1	16µM*	5%	7	u	u	-1%
O=C(Nc1nnc(-c2ccco2)o1)c1ccc([N+](=O)[O-])s1	0.89µM*	u	-81*	21µM*	2.8µM*	u
CCc1ccc(-c2cc(C)no2)cc1S(=O)(=O)Nc1cccc(CN2CCCC2)c1	-10%	0%	2	0%	1%	-1%
COCCNC(=O)CSC1=N/C(=C/c2ccc(Cl)c(Cl)c2)C(=O)N1c1ccccc1F	12%	u	-23	9.2µM*	u	-10%
O=C(Nc1ccc(C(=O)NCc2ccccc2)cc1)C1=CSCCO1	u	-1%	13	-5%	25%	u
CC(C)Oc1ccc(C(=O)Nc2nnc(C3=COCCO3)o2)cc1	x	u	-8	1%	x	-27%
O=C(NC1CC1)c1ccc(-c2nc3ccccc3s2)s1	7.9µM*	-3%	-100*	1%	u	u
Cc1noc(C)c1CSCC(=O)N(C)CC(=O)Nc1cccc(F)c1	-1%	-4%	1	0%	-9%	-1%
CCN(CC)CCNC(=O)c1ccc(NC(=O)C2CC(=O)N(CCc3ccc(OC)c(OC)c3)C2)cc1 (configuration not stated)	x	-9%	2	0%	x	2%
Cc1ccc(NC(=O)c2cc(N3C(=O)C=CC3=O)ccc2N2CCOCC2)cc1	7.1µM*	u	-12	13µM*	7.9µM*	7%
O=C(Nc1ccc(-c2nc3ccccc3[nH]2)cc1)c1ccc2c(c1)OCO2	u	3%	-5	-5%	11µM*	14%
CCOc1ccccc1N1C(=O)CC(Sc2n[nH]c(-c3ccccc3)n2)C1=O (configuration not stated)	3.5µM*	u	5	15µM*	-71%	u
O=C(CCc1ccccc1)NNC(=O)Nc1ccc(Br)cc1	0%	3%	-1	0%	2%	u
CC(C)(C)c1cc[n+](C2=C([O-])c3ccccc3C(=O)/C2=N\S(=O)(=O)c2cccs2)cc1	11µM*	u	15	u	8.9µM*	u
CC(C)c1ccc(N2C(=O)CC(Sc3ncn[nH]3)C2=O)cc1 (configuration not stated)	u	u	-3	u	u	u
O=C(c1cccc(S(=O)(=O)NCc2ccccc2)c1)N1CCN(c2ccccc2)CC1	x	u	22	6.5µM*	x	0%
CCOc1cc(/C=C2\N=C(SC(C)C(N)=O)N(c3ccc(OC(F)F)cc3)C2=O)ccc1O (configuration not stated)	0%	18µM*	18	10µM*	u	-1%
O=C(c1csnn1)N1CCC[C@@]2(CCN(Cc3cc(C(F)(F)F)cc(C(F)(F)F)c3)C2)C1	-1%	x	x	x	4%	x
Cc1ccc2c(c1)P(=O)(O)c1cc(C)ccc1O2	x	0%	-9	-5%	x	x
COc1ccc(-c2cc(C(=O)Nc3c(C)nn(Cc4ccccc4)c3C)no2)cc1	-23%	4%	8	u	-4%	u
CCOC(=O)CNC(=O)C1CCCN(c2ncccn2)C1 (configuration not stated)	-1%	0.26µM*	-3	17%	-4%	0%
COc1ccc(C(=O)/C(C#N)=N/Nc2ccccc2[N+](=O)[O-])cc1	u	5.8µM*	-11	1.8µM*	u	u
S=c1nc2ccccc2c2nc(-c3ccccc3Cl)[nH]n12	0.35µM*	1%	14	1%	1.6µM*	u
CC(=O)C1=C(c2ccccc2)NC(=S)NC1c1cc(Cl)c(OC(C)C)c(Cl)c1 (configuration not stated)	7.1µM*	10%	20	u	5µM*	u
SMILES	RORgamma inh	SW480 rereplic	Giardia killer	MCF10A rerep	VP16 counter	BCR signal inh
Cc1cccc(/C=N/Nc2ccc3ccccc3n2)c1	2.8µM*	-2%	u	21µM*	6.3µM*	u
Cc1cc(C)c(C#N)c(SCC(=O)Nc2ccc(S(=O)(=O)Nc3ncccn3)cc2)n1	8.9µM*	-27%	9	-6%	13µM*	u
COCCN(C(=O)CCl)C(C(=O)NC1CCCCC1)c1ccccc1C (configuration not stated)	u	13µM*	-3	u	u	u
CCOc1ccc(NC(=O)COc2ccc(C(=O)NCC3CCCO3)cc2OC)cc1 (configuration not stated)	x	0%	11	2%	x	-1%
COc1ccc(NC2=NC(=S)N(c3ccccc3C)C23CCCCC3)cc1	7.1µM*	0%	9	2%	u	12%
Cc1ccc2c(Cl)cc(Cl)c(OCC(=O)NC(=O)NCc3ccco3)c2n1	10µM*	3%	0	0%	-18%	4%
CCOc1ccc(NC(=S)N2CCN(c3ccc(N4CCOCC4)nn3)CC2)cc1	3%	u	2	-4%	-5%	9%
CC(=O)N=c1c(C#N)cc2c(=O)n3cccc(C)c3nc2n1Cc1ccco1	-14%	0.58µM*	-21	u	2%	24%
COc1ccc(-c2cc(C3CCN(c4cc(Cl)nc(N)n4)CC3)[nH]n2)cc1	u	19%	12	u	-24%	u
C#Cc1ccc([C@H]2C=C(C(=O)OCC=C)O[C@@H](OCCCCO)C2)cc1	x	-26%	3	1%	x	x
O=C1OC(CO)CN1Cc1ccccc1 (configuration not stated)	-2%	-4%	4	-16%	-3%	-1%
CCOc1ccc(NC(=O)CN(C)C(=O)c2cc(S(=O)(=O)N(C)C)ccc2N2CCCC2)cc1OCC	x	2%	-9	10%	x	-1%
O=C(CCc1ccccc1)NNC(=O)Cc1ccc(Cl)cc1	0%	-16%	13	24%	14%	-2%
CC(NC(=O)CNC(=S)N(Cc1cccs1)C1CCCC1)c1ccccc1 (configuration not stated)	u	-8%	-19	u	u	u
